# Measured values: PubChem BioAssay
# Several values for one entry are separate records, joined by “and”; a condition that tells them apart may be missing. Equal entries are not always repeated. Activity calls are given as the source filed them. Cut-off read from the data, not from the text of the source, unless noted: active = inhibition above about 80%; inactive = the rest.
# Experiments:
# [1] = growth inhibition, single agent or in combination, cell-based, chromothripsis tumors, cisplatin or BGB combos (AID 1671449); details: LFS_MB_P medulloblastoma cells;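 note: cells exposed for 96 hours; 0% = vehicle DMSO and 100% = killing by high DMSO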
# [2] = growth inhibition, single agent and combos, cell-based, chromothripsis tumors, cisplatin or BGB combos (AID 1671450); details: HDN33 neuroblastoma cells, stronger effect = higher value;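 note: cells exposed to compound for four days; 0% = vehicle DMSO and 100% = cell killing by high DMSO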
# [3] = growth inhibition, single agents and combos, ICB984, cell-based, cisplatin or BGB combos, synergistic combos for chromothripsis tumors (AID 1671451; call rule not given here;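 note: cells exposed for 96 hours before readout; 0% = vehicle DMSO and 100% = killing by high DMSO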); details: ICB984 medulloblastoma cells, drug combinations, stronger effect = higher value
# [4] = growth inhibition, single agents and combos, LFS_MB_1R, cell-based, cisplatin or BGB combos, synergistic combos for chromothripsis tumors (AID 1671452); details: LFS_MB_1R medulloblastoma cells, stronger effect = higher value;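 note: cells exposed for 96 hours before readout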
# [5] = growth inhibition, single agents and combos, HTB85, cell-based, BGB or cisplatin IC20 combos, synergistic combos for chromothripsis tumors (AID 1671453); details: HTB85 osteosarcoma cells, drug combinations, stronger effect = higher value;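 note: cells exposed for 96 hours before readout; 0% = vehicle DMSO and 100% = high DMSO killing control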
# [6] = growth inhibition, single agents and combos, CRL2098, cell-based, BGB or cisplatin IC20 combos, synergistic combos for chromothripsis tumors (AID 1671454); details: CRL2098 osteosarcoma cells, drug combinations, stronger effect = higher value;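 note: cells exposed for 96 h before readout; 0% = vehicle DMSO and 100% = killing by high DMSO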
# [7] = growth inhibition, single agents and combos, HD-MB03, cell-based, BGB or cisplatin IC20 combos, synergistic combos for chromothripsis tumors (AID 1671455; in the data active = inhibition above about 83%;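 note: 0% = vehicle DMSO and 100% = high DMSO as cytotoxic control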); details: HD-MB03 medulloblastoma cells, stronger effect = higher value
# [8] = growth inhibition, single agents and combos, UWB1.289, cell-based, BGB or cisplatin combos, synergistic combos for chromothripsis tumors (AID 1671456); details: UWB1.289 ovarian carcinoma cells, stronger effect = higher value;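 note: cells exposed to compound for four days; 0% = vehicle DMSO and 100% = killing by high DMSO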
# [9] = growth inhibition, single agents and combos, LFS_MB_2R, cell-based, cisplatin combos, synergistic combos for chromothripsis tumors (AID 1671457); details: LFS_MB_2R medulloblastoma cells, stronger effect = higher value;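 note: cells exposed to compound for four days before readout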
# [10] = growth inhibition, MDA-MB-436, cell-based, BGB or cisplatin combos, synergistic combos for chromothripsis tumors (AID 1671458; call rule not given here;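 note: cells exposed for 96 hours; 0% = vehicle DMSO and 100% = killing by high DMSO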); details: MDA-MB-436 breast carcinoma growth inhibition, drug combinations, stronger effect = higher value
# [11] = UWB1.289_BRCA1 ovarian cancer growth, cell-based, BGB or cisplatin combinations (AID 1671459); details: UWB1.289 BRCA1 ovarian carcinoma, drug combinations, stronger effect = higher value
# [12] = drug combination toxicity in non-malignant astrocytes – cell-based, BGB or cisplatin IC20 combos, cytotoxicity control for chromothriptic childhood tumor combination screen (AID 1671460); details: Human astrocytes, viability inhibition, drug combinations, at 0.5 µM, stronger effect = higher value;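 note: cells exposed to compounds for 96 hours before viability readout; 0% = vehicle and 100% = killing control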
# [13] = BT084 cell growth, single and combined drugs, ICGC_MB145, cisplatin and BGB IC40 combos (AID 1671461); details: BT084 medulloblastoma cells, drug combinations, stronger effect = higher value;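 note: cells exposed to drugs for 96 hours; 0% = vehicle DMSO and 100% = high DMSO full killing control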
# [14] = RCMB18 cell growth, single agent and combined, cisplatin and BGB IC40 combos (AID 1671462); details: RCMB18 medulloblastoma cells, stronger effect = higher value;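 note: cells exposed to compound for four days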
# [15] = CRL1545 cell growth, single agent and combined, cisplatin and BGB IC20 combos (AID 1671464); details: CRL1545 osteosarcoma cells, stronger effect = higher value;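 note: cells exposed to compound for 96 hours before readout; 0% = vehicle DMSO and 100% = high DMSO killing control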
# [16] = measured here: combination with BGB IC40, at 0.05 µM
# [17] = measured here: with BGB IC20 combination, at 0.5 µM
# [18] = measured here: with cisplatin IC20 combination, at 0.5 µM
# [19] = measured here: combination with cisplatin, at 0.5 µM
# [20] = measured here: combination with cisplatin, at 5 µM
structure (smiles),measurement,setting,value
COc1cc([C@@H]2c3cc4c(cc3[C@H](O)[C@H]3COC(=O)[C@H]23)OCO4)cc(OC)c1O,inhibition,"[1]; at 0.5 µM, stronger effect = higher value",-9.98% (inactive) and 8.43% (inactive)
same,inhibition,"[1]; measured here: combination with BGB IC20, at 0.005 µM",-2.59% and -6.87%
same,inhibition,"[1]; measured here: combination with BGB IC40, at 0.005 µM",7.46% and -20.3%
same,inhibition,[1]; [16],35.2% and -17%
same,inhibition,"[1]; measured here: combination with cisplatin, at 0.5 µM, stronger effect = higher value",-26% and 12.8%
same,inhibition,"[1]; measured here: combination with cisplatin, at 5 µM, stronger effect = higher value",48% and 29.7%
same,inhibition,"[2]; BGB combo, at 5 µM",64.5% and 57.8%
same,inhibition,[2]; at 0.5 µM,76% (inactive) and 68.9% (inactive)
same,inhibition,"[2]; cisplatin combo, at 5 µM",60.1% and 62.6%
same,inhibition,[2]; [17],66.9% and 60.4%
same,inhibition,[2]; [18],69% and 58.6%
same,inhibition,"[2]; single agent, at 5 µM",77.6% and 81.6%
same,inhibition,"[3]; BGB IC20 combo, at 0.005 µM",12.7% and -7.66%
same,inhibition,"[3]; BGB IC40 combo, at 0.005 µM",1.81% and -7.75%
same,inhibition,"[3]; BGB IC40 combo, at 0.05 µM",4.84% and 20.6%
same,inhibition,[3]; at 0.5 µM,-16.8% (inactive) and -20% (inactive)
same,inhibition,"[3]; cisplatin combo, at 0.05 µM",1.07% and 20.6%
same,inhibition,"[3]; cisplatin combo, at 0.5 µM",-39.6% and -30.5%
same,inhibition,"[3]; cisplatin combo, at 5 µM",-37.8% and -5.3%
same,inhibition,"[3]; measured here: 5 uM single agent, at 5 µM",0.691% and -3.02%
same,inhibition,[4]; at 0.5 µM,4.95% (inactive) and 4.02% (inactive)
same,inhibition,[4]; [16],-9.68% and 4.85%
same,inhibition,[4]; [19],-26.6% and 18%
same,inhibition,[4]; [20],44.6% and 52.8%
same,inhibition,[5]; at 0.5 µM,70% (inactive) and 60.4% (inactive)
same,inhibition,"[5]; measured here: with BGB IC20, at 0.5 µM",56.9% and 41.3%
same,inhibition,"[5]; measured here: with BGB IC20, at 5 µM",58.2% and 51.8%
same,inhibition,"[5]; measured here: with cisplatin IC20, at 0.5 µM",60.9% and 54%
same,inhibition,"[5]; measured here: with cisplatin IC20, at 5 µM",70.5% and 80%
same,inhibition,"[5]; single agent, at 5 µM",87% and 84.5%
same,inhibition,[6]; at 0.5 µM,57.9% (inactive) and 29.8% (inactive)
same,inhibition,"[6]; measured here: combination with BGB at IC20, at 0.5 µM",50.3% and 29.8%
same,inhibition,"[6]; measured here: combination with cisplatin at IC20, at 0.5 µM",57.2% and 5.54%
same,inhibition,[7]; at 0.5 µM,71.7% (inactive) and 69.2% (inactive)
same,inhibition,"[7]; measured here: combo with BGB at IC20, at 0.5 µM",61.9% and 65.3%
same,inhibition,"[7]; measured here: combo with cisplatin at IC20, at 0.5 µM",71.7% and 65.8%
same,inhibition,[8]; at 0.5 µM,44% (inactive) and 35.9% (inactive)
same,inhibition,"[8]; measured here: inhibition with BGB combination, at 0.05 µM",-0.844% and 8.28%
same,inhibition,"[8]; measured here: inhibition with cisplatin combination, at 0.05 µM",0.424% and -0.759%
same,inhibition,[9]; at 0.5 µM,13.5% (inactive) and -0.16% (inactive)
same,inhibition,[9]; [19],23.7% and 7.38%
same,inhibition,[9]; [20],37.2% and 35.6%
same,inhibition,[10]; at 0.5 µM,56.1% (inactive) and 45.1% (inactive)
same,inhibition,"[10]; measured here: BGB combination, at 0.5 µM",36% and 23.1%
same,inhibition,"[10]; measured here: BGB combination, at 5 µM",45.8% and 43.9%
same,inhibition,"[10]; measured here: cisplatin combination, at 0.5 µM",63.1% and 44.6%
same,inhibition,"[10]; measured here: cisplatin combination, at 5 µM",70.8% and 69%
same,inhibition,"[11]; BGB combination, concentration series, at 5 µM",55.3% and 54.8%
same,inhibition,[11]; at 0.5 µM,51.6% (inactive) and 46.7% (inactive)
same,inhibition,"[11]; cisplatin combination, concentration series, at 5 µM",64.1% and 63.1%
same,inhibition,[12],69.7% (inactive) and 62.4% (inactive)
same,inhibition,[12]; measured here: combo with BGB IC20,66.6% and 57.1%
same,inhibition,[12]; measured here: combo with cisplatin IC20,62.5% and 52.4%
same,inhibition,[13]; at 0.5 µM,23.1% (inactive) and 7.97% (inactive)
same,inhibition,"[13]; cisplatin combination, at 0.5 µM",-0.605% and 4.61%
same,inhibition,"[13]; cisplatin combination, at 5 µM",43.4% and 22.5%
same,inhibition,"[13]; measured here: BGB IC40 combination 0.05 uM, at 0.05 µM",7.15% and -9.48%
same,inhibition,"[13]; single agent, at 5 µM",73.2% and 24.9%
same,inhibition,[14]; at 0.5 µM,6.51% (inactive) and -0.09% (inactive)
same,inhibition,"[14]; cisplatin combo, at 5 µM",39.6% and 46.7%
same,inhibition,"[14]; measured here: BGB IC40 combination, at 0.05 µM",-8.85% and -7.39%
same,inhibition,[14]; [19],22% and 15.3%
same,inhibition,"[14]; single agent, at 5 µM",43.2% and -3.33%
same,inhibition,[15]; at 0.5 µM,56.5% (inactive) and 47% (inactive)
same,inhibition,[15]; [17],55% and 43.8%
same,inhibition,[15]; [18],57.3% and 48.6%
same,inhibition,"[15]; single agent, at 0.05 µM",-5.66% and 32.2%
same,inhibition,"[15]; single agent, at 5 µM",83% and 76.2%
